Measurements: PubChem BioAssay (NCI)
Several values for one entry are separate records, joined by “and”; a condition that tells them apart may be missing. Identical values can stand only once. This is part of a sample that, as a whole, favours compounds with a hit. Of some 83,000 tested, about 20% had one in any assay.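 The test compound was applied at a single concentration to cells in 96-well plates for 48 hours, and percent growth was recorded.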 Activity calls are given as the source filed them. Rule for the calls: active = growth percent below 10; inactive = the rest.

tested on: MDA-MB-468 breast; experiment: NCI-60 one-dose screen, 48 h (100 = growth as untreated, 0 = no growth, -100 = all killed); conditions: 10 µM unless noted

**Q.** With `CC1(C)CCc2cc(-c3ccn(S(=O)(=O)c4ccc(Cl)cc4)n3)ccc2O1` as the compound, how does the growth read?
**A.** Its growth is 48.9% (inactive).

**Q.** `O=C(CCCCCCC(=O)Nc1ccc2c(c1)/C(=C/c1ccc[nH]1)C(=O)N2)NO` was tested. Which growth did it give?
**A.** The growth was 22.9% (inactive).

**Q.** For `N#C/C(=C\c1ccc(-c2ccc(Br)cc2)o1)c1nc(-c2ccco2)cs1`, which growth is on record?
**A.** Its growth is -26.8% (active).

**Q.** `COc1ccc(S(=O)(=O)NCCNc2nccc(-c3c(-c4ccccc4)nc4sccn34)n2)cc1` was tested. Which growth did it give?
**A.** Its growth is 36.7% (inactive).

**Q.** With `CC(C)c1c(C(=O)c2ccccc2)c(-c2ccccc2)c(-c2ccc(F)cc2)n1CC[C@@H](O)C[C@@H](O)CC(=O)O` as the compound, how does the growth read?
**A.** The growth was 39.2% (inactive).

**Q.** How did the growth turn out when `O=C(N/N=C/c1ccc2c(c1)OCO2)c1cnn2c1NC(c1ccccc1)C2` (stereo not given) was run?
**A.** The growth was 22.4% (inactive).

**Q.** How did the growth turn out when `CC(=O)O.CN1[CH-]N(Cc2ccc(C#N)cc2)c2ccccc21.[Ag+]` was run?
**A.** Its growth is 97% (inactive).

**Q.** Which growth does the source give for `Cn1c(SCC(=O)c2ccc(Br)cc2)nc2ccccc2c1=O` here?
**A.** Its growth is 89.9% (inactive).

**Q.** With `COc1ccc(C(=O)CSc2nnc(-c3cc(-c4ccccc4)nc4ccccc34)o2)cc1` as the compound, how does the growth read?
**A.** Its growth is 104% (inactive).

**Q.** Which growth does the source give for `CC1CCc2cc(F)cc3c(=O)c(C(=O)O)cn1c23` (stereo not given) here?
**A.** The growth was 109% (inactive).

**Q.** `CC#CC(=O)N1CCC[C@H]1c1nc(-c2ccc(C(=O)Nc3ccccn3)cc2)c2c(N)nccn12` was tested. Which growth did it give?
**A.** The growth was 59.6% (inactive).

**Q.** With `N#Cc1c(Nc2ccccc2)nn2cc(-c3nc4ccccc4s3)c(N)nc12` as the compound, how does the growth read?
**A.** Its growth is 73.8% (inactive).

**Q.** `Cc1cccc(/C=C\C(=O)c2ccccc2)c1` was tested. Which growth did it give?
**A.** The growth was 105% (inactive) and 99% (inactive).

**Q.** For `C=CCn1c(SCC(=O)Nc2cccc(C(=O)/C=C/c3ccc(OC)c(OC)c3)c2)nc2ccccc2c1=O`, which growth is on record?
**A.** The growth was 80.9% (inactive).

**Q.** For `O=S(=O)(Nc1ccc(-n2cnc3cc(-c4ccc(O)cc4)ccc32)cc1)c1ccccc1`, which growth is on record?
**A.** The growth was 100% (inactive).

**Q.** How did the growth turn out when `COc1ccc(-c2nc(SCC(C)C)nc(N/N=C\c3ccc(F)cc3)c2C#N)cc1` was run?
**A.** The growth was 102% (inactive).

**Q.** With `O=C(Nc1ccc(F)cc1)c1cc2ccccc2cc1O` as the compound, how does the growth read?
**A.** Its growth is 60.8% (inactive).

**Q.** For `CN1C(=O)N(C)C2C1NN=c1s/c(=C\c3ccc(Cl)cc3Cl)c(=O)n12` (stereo not given), which growth is on record?
**A.** The growth was 27.4% (inactive).

**Q.** Which growth does the source give for `O=c1[nH]c(=O)n(C2C[C@H](O)[C@@H](CO)O2)cc1C(F)(F)F` (stereo not given in full) here?
**A.** Its growth is 117% (inactive).

**Q.** With `O=C(CN1C(=O)S/C(=C\C(Cl)=C\c2ccccc2)C1=O)NC1C=CS(=O)(=O)C1` (stereo not given) as the compound, how does the growth read?
**A.** Its growth is -54.5% (active).

**Q.** For `O=C(O)c1c([N+](=O)[O-])cnc2ccccc12`, which growth is on record?
**A.** Its growth is 112% (inactive).

**Q.** For `CC(=O)CC[C@H]1C(=O)N[C@@H](C(C)C)C(=O)N[C@@H](Cc2cc(O)cc(F)c2)C(=O)N2CCC[C@H](N2)C(=O)O[C@H](/C(C)=C/C=C/C(=O)OC(C)(C)C)C/C=C/C=C/[C@H](O)[C@H](C)[C@H]1O`, which growth is on record?
**A.** Its growth is 15.1% (inactive).

**Q.** For `COc1ccc(/C=N/NC(=O)c2ccc(S(C)(=O)=O)cc2)cc1OC`, which growth is on record?
**A.** Its growth is 100% (inactive).

**Q.** With `CCCN1CCN(c2ccc3nc(-c4ccc5nc(-c6ccc(C(F)(F)F)cc6)[nH]c5c4)[nH]c3c2)CC1` as the compound, how does the growth read?
**A.** Its growth is -63.6% (active).

**Q.** With `CCn1c(=S)[nH]c2c(=O)n(C)c(=O)n(C)c21` as the compound, how does the growth read?
**A.** The growth was 100% (inactive).

**Q.** How did the growth turn out when `O=C1NC(=O)C(Cc2ccccc2)(Cc2ccccc2)N1` was run?
**A.** The growth was 104% (inactive).

**Q.** For `COc1ccc(Cn2c(Br)c3c(c2Br)-c2nc(N)sc2CC3)cc1`, which growth is on record?
**A.** Its growth is -5.61% (active).

**Q.** `N#Cc1c(N2CCNCC2)nc2sc3cc(Cl)c(Cl)cc3n2c1=N` was tested. Which growth did it give?
**A.** The growth was 90.2% (inactive).

**Q.** Which growth does the source give for `N=C(c1ccccc1)N(Cc1ccccc1)Cc1ccccc1` here?
**A.** The growth was 98.2% (inactive).

**Q.** Which growth does the source give for `COc1ccc(/C=C\c2nc3ccccc3s2)cc1OP(=O)(O)O` here?
**A.** Its growth is 12.4% (inactive).

**Q.** `CCCCCC#CC1OC23CCCCC2C(C#N)(C(=N)O3)C1(C#N)C#N` (stereo not given) was tested. Which growth did it give?
**A.** The growth was 92.6% (inactive).

**Q.** Which growth does the source give for `CCN(CCO)CCNc1ccc(C)c2sc3cc(OC)ccc3c(=O)c12` here?
**A.** The growth was 87.7% (inactive).

**Q.** `Cc1c2c(nn1C(=O)c1nn(-c3ccc(Cl)cc3)cc1O)-c1ccccc1CC2` was tested. Which growth did it give?
**A.** Its growth is 13.9% (inactive).

**Q.** With `CCCCS(=O)(=O)c1cc(Nc2ccc(O)c3c2C(=O)c2ccccc2C3=O)ccc1C` as the compound, how does the growth read?
**A.** The growth was 76.4% (inactive).

**Q.** For `O=C(N/N=C/c1ccccc1Cl)C(=O)Nc1cccc(C(F)(F)F)c1`, which growth is on record?
**A.** Its growth is 89.1% (inactive).

**Q.** How did the growth turn out when `COc1cc(OC)cc(C2C(C#N)=C(N)Oc3c2ccc2ccc(O)cc32)c1` (stereo not given) was run?
**A.** Its growth is -16.6% (active).

**Q.** How did the growth turn out when `Cc1c(C(=O)Nc2nc3ccccc3[nH]2)cnn1-c1ccccn1` was run?
**A.** The growth was 112% (inactive).

**Q.** Which growth does the source give for `Nc1nc(Nc2ccccc2SSc2ccccc2Nc2nc(N)nc(-c3cccs3)n2)nc(-c2ccsc2)n1` here?
**A.** Its growth is 115% (inactive).

**Q.** Which growth does the source give for `CCOc1ccc(/C=C/C(=O)c2ccccc2)cc1` here?
**A.** The growth was 68.2% (inactive).

**Q.** How did the growth turn out when `Clc1ccc(-n2ncc3c(NCCCN4CCOCC4)ncnc32)cc1` was run?
**A.** Its growth is 74.4% (inactive).
